Consider nine compounds from PubChem BioAssay (NCI).

This is part of a sample that, as a whole, favours compounds with a hit. Of some 83,000 tested, about 20% had one in any assay.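 In brief: 96-well plates, 48 h treatment, single concentration, percent growth endpoint.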 A number with no mark means an inactive call. Active and inactive are the calls of the source. How the source made its calls: active means growth percent below 10; inactive means the rest.

Test systems include HCT-15 colon; HT29 colon; SNB-75 CNS; SNB-19 CNS; U251 CNS; PC-3 prostate; SK-MEL-5 melanoma; UACC-62 melanoma; LOX IMVI melanoma; SK-MEL-28 melanoma; SK-MEL-2 melanoma; EKVX NSCLC; SN12C renal; TK-10 renal; ACHN renal; CAKI-1 renal; A498 renal; CCRF-CEM leukemia; MOLT-4 leukemia; UO-31 renal.
Experiment in all cases: NCI-60 one-dose screen, 48 h (100 = growth as untreated, 0 = no growth, -100 = all killed)
Holding throughout (details): 10 µM

On to `O=[N+]([O-])c1ccc(-c2nc(-c3ccccc3)c(-c3ccccc3)n2-c2ccc(S(=O)(=O)Nc3ncccn3)cc2)cc1`, for which the growth with HCT-15 colon is 23.8%; in the assay with HT29 colon it was 41.4%; in the assay with SNB-75 CNS, 44.1%; in the assay on SNB-19 CNS, 27.3%; in the assay on U251 CNS, 35.8%; with PC-3 prostate, 29.7%. The growth was 28.4% in the assay with SK-MEL-5 melanoma; 42% in the assay with UACC-62 melanoma; 28% in the assay on LOX IMVI melanoma; 36.2% in the assay with SK-MEL-28 melanoma; 69.4% in the assay on SK-MEL-2 melanoma; 22.8% in the assay with EKVX NSCLC. Further, the growth in the assay with SN12C renal is 38.9%; with TK-10 renal, 66%; in the assay on ACHN renal it was 50.1%; with CAKI-1 renal, 29%; with A498 renal, 79.3%; with CCRF-CEM leukemia it was 20.8%. In the assay on MOLT-4 leukemia, the growth is 26.2%.

On to `COc1cc(OC(F)(F)F)ccc1C(=O)Nc1sc2c(c1C#N)CCC(=O)C2`, for which the growth with HCT-15 colon was 14.6%; in the assay on HT29 colon, 95%; in the assay with SNB-75 CNS, 93.7%; in the assay with SNB-19 CNS, 91.8%; with U251 CNS it was 7.29% (active); in the assay on PC-3 prostate it was 37.6%. Besides, the growth in the assay with SK-MEL-5 melanoma is 72.3%; in the assay on UACC-62 melanoma it was 65.6%; with LOX IMVI melanoma, 64.7%; in the assay with SK-MEL-28 melanoma, 121%; with SK-MEL-2 melanoma, 105%; with EKVX NSCLC, 46.7%. Moreover, the growth in the assay with UO-31 renal is 62.4%; in the assay with TK-10 renal, 94.2%; in the assay with ACHN renal, 87.1%; in the assay on CAKI-1 renal, 71.6%; in the assay with A498 renal, 137%; in the assay with CCRF-CEM leukemia, 18.3%. Also, the growth in the assay on MOLT-4 leukemia was 90.8%.

As to `COc1ccc2[nH]cc(/C=N/Nc3cccc(Cl)n3)c2c1`, the growth in the assay with HCT-15 colon is 29.6%; in the assay with HT29 colon it was 60.6%; with SNB-75 CNS, 61.8%; in the assay on SNB-19 CNS, 61%; in the assay with U251 CNS, 57.5%; with PC-3 prostate, 35%. In addition, the growth in the assay on SK-MEL-5 melanoma is 64%; with UACC-62 melanoma, 61.8%; with LOX IMVI melanoma, 28.8%; with SK-MEL-28 melanoma, 96.4%; in the assay with SK-MEL-2 melanoma, 92%; with EKVX NSCLC, 44.2%. Further, the growth in the assay with SN12C renal is 38.7%; in the assay on TK-10 renal, 91.1%; in the assay with ACHN renal, 47.8%; in the assay with A498 renal it was 120%; in the assay with CCRF-CEM leukemia it was 9.72% (active); with MOLT-4 leukemia, 14.8%.

`S=c1nc(-c2ccccc2)cc(-c2cc3ccccc3nc2Cl)[nH]1`: the growth was 49.7% in the assay on HCT-15 colon; 67.6% in the assay on HT29 colon; 23.4% in the assay on SNB-75 CNS; 81.2% in the assay on SNB-19 CNS; 83.2% with U251 CNS; 60.1% with PC-3 prostate. The growth was 32.1% in the assay with SK-MEL-5 melanoma; 43.8% in the assay with UACC-62 melanoma; 44.9% in the assay with LOX IMVI melanoma; 65.2% in the assay on SK-MEL-28 melanoma; 37.5% in the assay with SK-MEL-2 melanoma; 70% with EKVX NSCLC. Moreover, the growth in the assay on SN12C renal was 88.3%; in the assay on TK-10 renal it was 162%; in the assay on ACHN renal, 77.7%; in the assay on CAKI-1 renal, 57.2%; with A498 renal it was 126%; in the assay with CCRF-CEM leukemia, 43.5%. Also, the growth in the assay with MOLT-4 leukemia was 30.8%.

In the case of `COc1ccc(CCN2C(=O)/C(=C/c3csc(C#N)n3)SC2=S)cc1`, the growth in the assay with HCT-15 colon is -51.7% (active); in the assay on HT29 colon, -49.4% (active); in the assay on SNB-75 CNS, 53.2%; with SNB-19 CNS, 72.2%; in the assay on U251 CNS, 21.4%; in the assay with PC-3 prostate, 32.8%. Moreover, the growth is 36.6% in the assay with SK-MEL-5 melanoma; -26.6% (active) with UACC-62 melanoma; -78.5% (active) in the assay on LOX IMVI melanoma; -10.9% (active) in the assay on SK-MEL-28 melanoma; -0.186% (active) in the assay with SK-MEL-2 melanoma; 20% in the assay with EKVX NSCLC. Also, the growth in the assay with SN12C renal is -38.2% (active); with TK-10 renal, 13.3%; in the assay with ACHN renal it was 4.4% (active); with CAKI-1 renal, -0.602% (active); in the assay with A498 renal, 61.4%; in the assay on MOLT-4 leukemia, -11.2% (active).

Regarding `COc1cccc(/C=C2\N=C(C)N(CCc3ccc(S(N)(=O)=O)cc3)C2=O)c1`, the growth was 105% with HCT-15 colon; 108% with HT29 colon; 98% in the assay on SNB-75 CNS; 95.1% in the assay with SNB-19 CNS; 99.9% in the assay with U251 CNS; 98.4% in the assay on PC-3 prostate. In addition, the growth in the assay on SK-MEL-5 melanoma is 102%; with UACC-62 melanoma, 94%; with LOX IMVI melanoma, 97.4%; in the assay on SK-MEL-28 melanoma it was 105%; with SK-MEL-2 melanoma it was 109%; in the assay with EKVX NSCLC it was 95.6%. In addition, the growth in the assay on UO-31 renal is 90.9%; in the assay with TK-10 renal, 97.6%; in the assay with ACHN renal, 107%; in the assay on CAKI-1 renal it was 78.8%; in the assay on A498 renal it was 101%; in the assay with CCRF-CEM leukemia it was 96.4%. In the assay with MOLT-4 leukemia, the growth is 97.8%.

`CCC(C)S(=O)(=O)c1oc(-c2ccc(C)cc2)nc1S(=O)(=O)c1ccccc1` (configuration not stated): the growth is -72.2% (active) in the assay with HCT-15 colon; -71.5% (active) with HT29 colon; 3.57% (active) with SNB-75 CNS; 0.128% (active) in the assay on SNB-19 CNS; -95.9% (active) in the assay on U251 CNS; -60.5% (active) with PC-3 prostate. In addition, the growth with SK-MEL-5 melanoma was -86.5% (active); in the assay on UACC-62 melanoma it was -94.2% (active); in the assay with LOX IMVI melanoma it was -94% (active); in the assay with SK-MEL-28 melanoma, -99.8% (active); with SK-MEL-2 melanoma, -94.9% (active); in the assay with EKVX NSCLC it was -61% (active). Also, the growth in the assay with SN12C renal is -85.6% (active); in the assay with ACHN renal, -100% (active); with CAKI-1 renal, -100% (active); in the assay on A498 renal it was 109%; with CCRF-CEM leukemia, -46% (active).

For `O=C(CSc1nnc(-c2ccc3nc(-c4ccc(Cl)cc4)[nH]c3c2)o1)Nc1ccc(Cl)cc1`, the growth in the assay on HCT-15 colon is -84% (active); in the assay on HT29 colon, -35.4% (active); in the assay with SNB-75 CNS, 58%; with SNB-19 CNS, -49.4% (active); in the assay on U251 CNS, -57.7% (active); with PC-3 prostate, -7.65% (active). Besides, the growth in the assay with SK-MEL-5 melanoma was -68.9% (active); in the assay with UACC-62 melanoma, -87.1% (active); in the assay on LOX IMVI melanoma, -99.2% (active); in the assay on SK-MEL-28 melanoma, -76.9% (active); with SK-MEL-2 melanoma, -25.2% (active); with EKVX NSCLC, 5.97% (active). The growth is -93.7% (active) in the assay on SN12C renal; 50.7% in the assay on TK-10 renal; -89.7% (active) in the assay on ACHN renal; -35.6% (active) in the assay on CAKI-1 renal; 26% in the assay on A498 renal; -1.24% (active) with CCRF-CEM leukemia. Besides, the growth in the assay on MOLT-4 leukemia is -4.88% (active).

For `COc1ccc2[nH]c(=O)c(CSc3cccc(N)c3)cc2c1`, the growth with HCT-15 colon is 48.2%; in the assay on HT29 colon it was 75.4%; in the assay on SNB-75 CNS it was 82.7%; with SNB-19 CNS, 70.4%; in the assay with U251 CNS it was 70.1%; in the assay on PC-3 prostate it was 69.2%. For the same compound, the growth is 6.41% (active) with SK-MEL-5 melanoma; 16.5% in the assay on UACC-62 melanoma; 16.1% in the assay with LOX IMVI melanoma; 69.6% with SK-MEL-28 melanoma; 64% in the assay on SK-MEL-2 melanoma; 48.7% in the assay with EKVX NSCLC. In addition, the growth in the assay with UO-31 renal is 56.8%; in the assay on TK-10 renal, 72.3%; in the assay on ACHN renal it was 20.9%; with CAKI-1 renal it was 40.5%; with A498 renal, 72.6%; in the assay on CCRF-CEM leukemia, 47.2%. The growth in the assay with MOLT-4 leukemia is 41.2%.
